# Reference: paper PMC7862700, “An all-to-all approach to the identification of sequence-specific readers for epigenetic DNA modifications on cytosine”
# Legend:
# Test in all cases: DAPPL (digital affinity profiling via proximity ligation, sequencing); 10 mM Tris-HCl pH 7.5, 50 mM NaCl, 1 mM DTT, 4% glycerol, room temperature, 30 min; GST-TFs on glutathione beads, 16-mer random dsDNA library, 0.1% formaldehyde crosslink after washing; high values mean tight binding
# Details in all cases: protein: recombinant; tags: N-terminal GST; dsDNA, one strand shown
# ETV5 = ETV5 (Homo sapiens, UniProt P41161 1-510)
# Procedure, shortened: (§1)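 Human transcription factors carrying a GST fusion were produced in yeast, bound to glutathione beads, tagged with DNA barcodes and pooled together with a tag-only sample. Each pool was held with 200 nmole of a random double-stranded 16-mer DNA library in Tris/NaCl/DTT/glycerol buffer for 30 min at room temperature, then washed, crosslinked in 0.1% formaldehyde, proximity-ligated with BsaI/T4 ligase (1 h, 37 °C), PCR-amplified and sequenced on an Illumina NextSeq500. Binding signal is the read frequency of each hexamer for a given factor divided by its frequency in the tag-only sample.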
# SPIC = target: T1, SPIC (Homo sapiens, UniProt Q8N5J4 1-248)
# T1 sequence: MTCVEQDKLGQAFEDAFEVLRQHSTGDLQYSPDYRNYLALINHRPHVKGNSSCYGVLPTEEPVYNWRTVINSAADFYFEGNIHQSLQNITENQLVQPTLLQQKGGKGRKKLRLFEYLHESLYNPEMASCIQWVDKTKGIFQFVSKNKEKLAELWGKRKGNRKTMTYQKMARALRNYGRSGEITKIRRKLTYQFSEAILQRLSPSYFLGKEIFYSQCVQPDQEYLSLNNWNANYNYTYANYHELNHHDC
# Procedure, shortened: as §1
# ELF4 = ELF4 (Homo sapiens, UniProt Q99607 1-663)
# Procedure, shortened: as §1
# ETV1 = ETV1 (Homo sapiens, UniProt P50549 1-477)
# Procedure, shortened: as §1
# ERF = target: T2, ERF (Homo sapiens, UniProt P50548 1-548)
# T2 sequence: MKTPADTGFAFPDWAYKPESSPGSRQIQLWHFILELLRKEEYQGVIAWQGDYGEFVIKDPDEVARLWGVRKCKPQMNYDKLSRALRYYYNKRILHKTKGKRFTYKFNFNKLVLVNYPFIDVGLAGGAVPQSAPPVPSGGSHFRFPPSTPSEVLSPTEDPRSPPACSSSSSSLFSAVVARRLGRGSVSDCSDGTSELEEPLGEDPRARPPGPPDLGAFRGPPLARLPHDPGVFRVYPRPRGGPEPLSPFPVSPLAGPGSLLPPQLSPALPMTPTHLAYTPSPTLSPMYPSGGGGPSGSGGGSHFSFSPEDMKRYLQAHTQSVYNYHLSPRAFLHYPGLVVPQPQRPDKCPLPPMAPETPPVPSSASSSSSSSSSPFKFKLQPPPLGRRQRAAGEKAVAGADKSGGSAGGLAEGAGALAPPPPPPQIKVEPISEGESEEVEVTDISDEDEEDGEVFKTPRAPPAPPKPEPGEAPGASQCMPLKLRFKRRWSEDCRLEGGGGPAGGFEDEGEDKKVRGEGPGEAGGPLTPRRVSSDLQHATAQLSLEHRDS
# Procedure, shortened: as §1
# ETV3L = target: T3, ETV3L (Homo sapiens, UniProt Q6ZN32 1-361)
# T3 sequence: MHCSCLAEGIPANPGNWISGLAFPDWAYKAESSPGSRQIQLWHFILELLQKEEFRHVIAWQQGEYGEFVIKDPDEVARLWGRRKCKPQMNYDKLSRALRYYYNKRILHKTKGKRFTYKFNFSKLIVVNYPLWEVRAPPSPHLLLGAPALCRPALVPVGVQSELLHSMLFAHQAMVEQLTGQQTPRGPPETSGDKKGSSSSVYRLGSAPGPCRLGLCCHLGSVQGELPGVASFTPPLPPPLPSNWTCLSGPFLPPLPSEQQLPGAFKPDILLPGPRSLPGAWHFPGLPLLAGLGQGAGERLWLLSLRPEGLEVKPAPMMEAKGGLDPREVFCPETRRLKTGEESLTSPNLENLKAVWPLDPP
# Procedure, shortened: as §1
# ETS2 = target: T4, ETS2 (Homo sapiens, UniProt P15036 1-469)
# T4 sequence: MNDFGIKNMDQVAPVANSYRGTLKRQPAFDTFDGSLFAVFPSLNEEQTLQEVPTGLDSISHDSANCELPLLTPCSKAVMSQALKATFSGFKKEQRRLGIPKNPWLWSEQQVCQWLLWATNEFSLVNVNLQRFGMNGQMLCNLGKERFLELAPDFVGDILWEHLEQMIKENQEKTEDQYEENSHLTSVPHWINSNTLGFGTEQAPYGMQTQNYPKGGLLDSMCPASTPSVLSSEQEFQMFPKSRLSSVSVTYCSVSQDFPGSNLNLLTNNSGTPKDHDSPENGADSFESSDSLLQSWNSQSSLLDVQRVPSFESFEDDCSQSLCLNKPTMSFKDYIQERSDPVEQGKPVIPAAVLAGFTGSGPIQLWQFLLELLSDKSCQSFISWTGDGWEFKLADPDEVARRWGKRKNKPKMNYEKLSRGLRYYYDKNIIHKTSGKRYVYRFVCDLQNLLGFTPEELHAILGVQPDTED
# Procedure, shortened: as §1
# SPDEF = target: T5, SPDEF (Homo sapiens, UniProt O95238 1-335)
# T5 sequence: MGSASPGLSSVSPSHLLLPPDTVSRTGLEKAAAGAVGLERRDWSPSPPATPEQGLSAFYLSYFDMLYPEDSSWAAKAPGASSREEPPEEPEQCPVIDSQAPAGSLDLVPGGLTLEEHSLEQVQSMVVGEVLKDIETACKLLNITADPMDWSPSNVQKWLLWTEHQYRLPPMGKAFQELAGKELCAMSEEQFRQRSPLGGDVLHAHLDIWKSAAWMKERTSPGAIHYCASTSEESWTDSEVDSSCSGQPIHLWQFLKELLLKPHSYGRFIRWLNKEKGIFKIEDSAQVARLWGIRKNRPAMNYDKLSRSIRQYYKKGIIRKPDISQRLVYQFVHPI
# Procedure, shortened: as §1
# ETV3 = target: T6, ETV3 (Homo sapiens, UniProt P41162-2 1-143)
# T6 sequence: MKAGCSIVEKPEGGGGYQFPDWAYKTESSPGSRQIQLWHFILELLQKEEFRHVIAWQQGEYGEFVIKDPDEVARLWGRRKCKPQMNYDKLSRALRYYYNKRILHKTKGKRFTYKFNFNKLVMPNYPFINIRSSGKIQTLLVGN
# Procedure, shortened: as §1
# ETV6 = ETV6 (Homo sapiens, UniProt P41212 1-452)
# Procedure, shortened: as §1
# ETV5, sequence (P41161 whole entry, the tested form may be a part): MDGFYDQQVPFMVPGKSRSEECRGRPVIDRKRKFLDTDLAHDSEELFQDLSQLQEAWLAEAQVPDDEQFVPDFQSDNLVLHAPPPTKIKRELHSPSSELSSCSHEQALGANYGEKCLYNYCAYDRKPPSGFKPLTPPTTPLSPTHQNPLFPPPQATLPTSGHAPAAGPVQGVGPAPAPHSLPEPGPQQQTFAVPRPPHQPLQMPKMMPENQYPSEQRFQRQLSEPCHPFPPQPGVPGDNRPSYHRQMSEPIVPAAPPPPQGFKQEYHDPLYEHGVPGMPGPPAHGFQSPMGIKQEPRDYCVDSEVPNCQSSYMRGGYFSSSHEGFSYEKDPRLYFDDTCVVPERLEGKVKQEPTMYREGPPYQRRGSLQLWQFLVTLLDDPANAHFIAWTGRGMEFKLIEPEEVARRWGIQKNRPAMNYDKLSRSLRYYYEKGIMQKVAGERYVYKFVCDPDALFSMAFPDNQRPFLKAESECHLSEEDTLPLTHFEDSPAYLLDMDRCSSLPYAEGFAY
# ETV1, sequence (P50549 whole entry): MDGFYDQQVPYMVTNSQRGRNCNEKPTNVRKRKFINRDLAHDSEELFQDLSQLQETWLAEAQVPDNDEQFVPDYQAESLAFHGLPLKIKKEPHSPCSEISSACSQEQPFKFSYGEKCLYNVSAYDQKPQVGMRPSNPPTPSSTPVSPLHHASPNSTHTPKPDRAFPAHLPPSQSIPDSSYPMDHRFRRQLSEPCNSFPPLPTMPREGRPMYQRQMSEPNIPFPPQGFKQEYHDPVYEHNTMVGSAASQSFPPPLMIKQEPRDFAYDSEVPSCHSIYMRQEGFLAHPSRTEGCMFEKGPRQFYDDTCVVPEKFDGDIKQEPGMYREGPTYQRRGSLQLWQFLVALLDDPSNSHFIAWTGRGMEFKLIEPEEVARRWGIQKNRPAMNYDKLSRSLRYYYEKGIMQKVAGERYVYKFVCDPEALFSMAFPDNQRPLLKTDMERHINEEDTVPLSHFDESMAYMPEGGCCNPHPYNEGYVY
# ETV6, sequence (P41212 whole entry): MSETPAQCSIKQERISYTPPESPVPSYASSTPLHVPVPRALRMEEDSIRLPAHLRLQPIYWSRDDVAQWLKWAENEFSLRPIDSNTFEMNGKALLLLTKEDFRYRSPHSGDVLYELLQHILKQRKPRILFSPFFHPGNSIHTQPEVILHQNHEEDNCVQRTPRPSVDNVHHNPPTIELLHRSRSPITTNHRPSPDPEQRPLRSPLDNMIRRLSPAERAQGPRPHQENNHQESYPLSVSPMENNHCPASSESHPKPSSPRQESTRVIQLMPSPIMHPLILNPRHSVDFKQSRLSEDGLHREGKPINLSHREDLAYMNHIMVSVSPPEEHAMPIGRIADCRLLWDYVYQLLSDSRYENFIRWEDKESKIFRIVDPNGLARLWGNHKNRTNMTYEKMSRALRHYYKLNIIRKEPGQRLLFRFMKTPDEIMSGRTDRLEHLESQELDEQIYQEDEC
# ELF4, sequence (Q99607 whole entry): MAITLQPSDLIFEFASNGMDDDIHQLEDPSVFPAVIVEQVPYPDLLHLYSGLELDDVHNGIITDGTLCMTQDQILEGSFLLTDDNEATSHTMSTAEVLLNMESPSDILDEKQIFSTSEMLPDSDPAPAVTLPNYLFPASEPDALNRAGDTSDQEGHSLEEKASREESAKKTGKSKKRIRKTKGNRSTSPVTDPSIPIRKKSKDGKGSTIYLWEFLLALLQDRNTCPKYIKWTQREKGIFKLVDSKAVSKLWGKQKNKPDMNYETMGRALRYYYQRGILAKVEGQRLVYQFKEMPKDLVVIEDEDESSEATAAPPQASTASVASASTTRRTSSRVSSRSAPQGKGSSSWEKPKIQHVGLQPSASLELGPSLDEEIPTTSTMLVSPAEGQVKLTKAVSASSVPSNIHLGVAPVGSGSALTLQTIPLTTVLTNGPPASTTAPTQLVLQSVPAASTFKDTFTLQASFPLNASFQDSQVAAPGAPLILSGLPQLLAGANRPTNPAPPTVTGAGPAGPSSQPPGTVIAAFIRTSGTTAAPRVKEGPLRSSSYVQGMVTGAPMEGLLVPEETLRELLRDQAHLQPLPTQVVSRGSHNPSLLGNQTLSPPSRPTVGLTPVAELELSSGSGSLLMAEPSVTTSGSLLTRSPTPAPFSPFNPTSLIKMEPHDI
sequence,measurement,setting,value
AAACCG,binding signal,ETV5,"1.07 fold enrichment (6-mer frequency, TF over GST control)"
same,binding signal,SPIC,"1.05 fold enrichment (6-mer frequency, TF over GST control)"
same,binding signal,ELF4,"1.07 fold enrichment (6-mer frequency, TF over GST control)"
same,binding signal,ETV1,"1.18 fold enrichment (6-mer frequency, TF over GST control)"
same,binding signal,ERF,"1.1 fold enrichment (6-mer frequency, TF over GST control)"
same,binding signal,ETV3L,"1.06 fold enrichment (6-mer frequency, TF over GST control)"
same,binding signal,ETS2,"1 fold enrichment (6-mer frequency, TF over GST control)"
same,binding signal,SPDEF,"1.11 fold enrichment (6-mer frequency, TF over GST control)"
same,binding signal,ETV3,"1.08 fold enrichment (6-mer frequency, TF over GST control)"
same,binding signal,ETV6,"1.05 fold enrichment (6-mer frequency, TF over GST control)"
